Compounds without any hit were thinned out: in the full panel of roughly 83,000, 20% have a hit.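 Compound tested at a single concentration for 48 hours in 96-well plates; a percent growth value below 10 was scored as active.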 Active and inactive are the calls of the source.
Legend:
Assay in all cases: NCI-60 one-dose screen, 48 h (100 = growth as untreated, 0 = no growth, -100 = all killed)
Conditions in all cases: 10 µM unless noted
T-47D breast = test system: T-47D breast
BT-549 breast = test system: BT-549 breast
MDA-MB-435 melanoma = test system: MDA-MB-435 melanoma
SW-620 colon = test system: SW-620 colon
MCF7 breast = test system: MCF7 breast
HCT-116 colon = test system: HCT-116 colon
HCC-2998 colon = test system: HCC-2998 colon
KM12 colon = test system: KM12 colon

Measured: growth

O=S(=O)(Oc1ccc(-c2cn3ccoc3n2)cc1)C1CCCCC1
inactive: T-47D breast 95.7% | BT-549 breast 125% | MDA-MB-435 melanoma 98.6% | SW-620 colon 103% | MCF7 breast 87% | HCT-116 colon 89.3% | HCC-2998 colon 113% | KM12 colon 103%

O=S(=O)(NCCCNc1nccc(-c2[nH]c(-c3ccccc3)nc2-c2ccc(F)c(O)c2)n1)c1cccc(F)c1
inactive: T-47D breast 73.4% | BT-549 breast 96.4% | MDA-MB-435 melanoma 38% | SW-620 colon 120% | MCF7 breast 78.3% | HCT-116 colon 72.2% | HCC-2998 colon 114% | KM12 colon 88.9%

Brc1ccc(-c2cc(-c3ccc4c(c3)OC=CO4)n[nH]2)s1
inactive: T-47D breast 48.5% | BT-549 breast 91.3% | MDA-MB-435 melanoma 15.3% | SW-620 colon 79.1% | MCF7 breast 20.7% | HCT-116 colon 91.5% | HCC-2998 colon 84.5% | KM12 colon 58.6%

Cc1cc(C)cc(NC2=C(Cl)C(=O)c3nc(C)ccc3C2=O)c1
inactive: BT-549 breast 66.6% | HCC-2998 colon 77.6% | KM12 colon 76.8%
active: T-47D breast -20% | MDA-MB-435 melanoma -78.8% | SW-620 colon -6.15% | MCF7 breast -44.4% | HCT-116 colon 9.38%

CN1CCN(c2ccc(Nc3nc(NCCCNS(=O)(=O)c4ccc(F)cc4)c4sccc4n3)cc2)CC1
inactive: T-47D breast 29.8% | BT-549 breast 65.9% | MDA-MB-435 melanoma 47.3% | SW-620 colon 70.1% | MCF7 breast 31.2% | HCT-116 colon 20.8% | HCC-2998 colon 74.3% | KM12 colon 65.3%

O=C1Nc2ccccc2/C1=N\c1nnc(-c2ccccc2)o1
inactive: T-47D breast 77.9% | BT-549 breast 105% | MDA-MB-435 melanoma 102% | SW-620 colon 95.3% | MCF7 breast 66.3% | HCT-116 colon 103% | HCC-2998 colon 111% | KM12 colon 96.7%

COC(=O)CNC(=O)c1cccc(-c2cc(=O)c3c(OC)c(OC)c(OC)cc3o2)c1
inactive: T-47D breast 107% | BT-549 breast 102% | MDA-MB-435 melanoma 107% | SW-620 colon 100% | MCF7 breast 89.2% | HCT-116 colon 101% | HCC-2998 colon 100% | KM12 colon 103%

CCc1cc(OC(=O)N2CCC(N3CCCCC3)CC2)ccc1Nc1cc(-c2ccc(-n3cccn3)cc2)[nH]n1
active: SW-620 colon -38.3% | MCF7 breast 6.81% | HCT-116 colon -64.1%
inactive: T-47D breast 97.2% | BT-549 breast 87.6% | MDA-MB-435 melanoma 37.3% | HCC-2998 colon 83.8% | KM12 colon 70.1%

C=C(C)[C@@H]1CC[C@]2(COP(=O)(OCC)OCC)CC[C@]3(C)[C@H](CC[C@@H]4[C@@]5(C)CC[C@H](OP(=O)(OCC)OCC)C(C)(C)[C@@H]5CC[C@]43C)[C@@H]12
inactive: T-47D breast 20.8% | BT-549 breast 65% | MDA-MB-435 melanoma 61% | SW-620 colon 38.4% | HCC-2998 colon 19.9% | KM12 colon 54.2%
active: MCF7 breast 0.255% | HCT-116 colon 6.75%

COc1cccc2c1[C@H](OC)[C@]13O[C@@]1(C2=O)[C@H](O)[C@H](C)[C@@](O)(C(=O)[C@@H]1O[C@H]1C)[C@@H]3O
active: T-47D breast -11.8% | BT-549 breast -39.6% | MDA-MB-435 melanoma -72.7% | SW-620 colon -14.7% | MCF7 breast -21.3% | HCT-116 colon -26.8% | HCC-2998 colon -79.3% | KM12 colon -31.1%

C#C[C@]1(O)CC[C@H]2[C@@H]3CC=C4c5sc(NCc6ccccc6)nc5CC[C@]4(C)[C@H]3CC[C@@]21C
inactive: T-47D breast 65.8% | BT-549 breast 18.2% | MDA-MB-435 melanoma 82.2% | SW-620 colon 52.7% | MCF7 breast 21.7% | HCT-116 colon 12.5% | HCC-2998 colon 78.1% | KM12 colon 18.9%

CC1=Cc2ccccc2OC12C=Cc1ccccc1O2 (centres undefined)
inactive: T-47D breast 81.8% | BT-549 breast 106% | MDA-MB-435 melanoma 105% | SW-620 colon 101% | MCF7 breast 82.6% | HCT-116 colon 99.3% | HCC-2998 colon 99.9% | KM12 colon 97.6%

Cc1ccc(S(=O)(=O)NCCCNc2nc(Nc3ccc(N4CCN(C)CC4)cc3)nc3ccsc23)cc1
active: BT-549 breast -1% | MDA-MB-435 melanoma 0.595% | HCT-116 colon 5.69%
inactive: T-47D breast 17.2% | SW-620 colon 20.5% | MCF7 breast 19% | HCC-2998 colon 27.3% | KM12 colon 35.8%

NS(=O)(=O)c1ccc(CCn2c(-c3ccc(C(=O)O)cc3)nc(-c3ccccc3)c2-c2ccccc2)cc1
inactive: T-47D breast 104% | BT-549 breast 104% | MDA-MB-435 melanoma 98.8% | SW-620 colon 98.6% | MCF7 breast 93.6% | HCT-116 colon 101% | HCC-2998 colon 108% | KM12 colon 107%

FC(F)(F)c1cc(Br)cc(-c2cc(-c3ccc4c(c3)OCCO4)[nH]n2)c1
active: BT-549 breast -3.55% | MDA-MB-435 melanoma -12.3% | HCT-116 colon 5.67%
inactive: T-47D breast 66.4% | SW-620 colon 25.3% | MCF7 breast 11.4% | HCC-2998 colon 29.1% | KM12 colon 12.3%

COc1ccc(C2C(C#N)=C(/N=C/c3ccc(Cl)cc3)Oc3c2sc2c(C)cccc32)cc1 (centres undefined)
inactive: T-47D breast 17.9% | BT-549 breast 49.5% | SW-620 colon 31.2% | MCF7 breast 21.5% | HCT-116 colon 13.4% | HCC-2998 colon 16.7% | KM12 colon 23.1%
active: MDA-MB-435 melanoma -23.5%

COc1ccccc1/C=C/C(=O)c1nnn(-c2ccc(F)cc2)c1C
active: MCF7 breast 7.51%
inactive: T-47D breast 54.9% | BT-549 breast 62% | MDA-MB-435 melanoma 23.4% | SW-620 colon 19.9% | HCT-116 colon 10.7% | HCC-2998 colon 81.3% | KM12 colon 32.6%

CC(C)(O)c1cncc(-c2ccc3ncc(C#N)c(N4CCc5cc(F)c(Cl)cc54)c3c2)c1
active: T-47D breast 2.88% | BT-549 breast 2.34% | MCF7 breast 8.93%
inactive: MDA-MB-435 melanoma 17.9% | SW-620 colon 26.6% | HCT-116 colon 24.8% | HCC-2998 colon 18.7% | KM12 colon 34.3%

O=C(/C=C/c1cccc(F)c1)c1cccc(OCCCCOc2cccc(C(=O)/C=C/c3cccc(F)c3)c2)c1
inactive: T-47D breast 105% | BT-549 breast 124% | MDA-MB-435 melanoma 103% | SW-620 colon 98.1% | MCF7 breast 54.6% | HCT-116 colon 72.8% | HCC-2998 colon 114% | KM12 colon 110%

CCN(CC)c1ccc(/C=N/NC(=O)c2ccc(NS(C)(=O)=O)cc2)c(O)c1
inactive: T-47D breast 26.3% | BT-549 breast 11.6% | MDA-MB-435 melanoma 28.8% | SW-620 colon 36.9% | HCT-116 colon 21.7% | HCC-2998 colon 38.5% | KM12 colon 15.2%
active: MCF7 breast 6.08%

CN1CCN(Cc2ccc(NC(=O)c3cncc(C#Cc4cnc5ccc(NCCO)nn45)c3)cc2C(F)(F)F)CC1
inactive: T-47D breast 21.5%
active: BT-549 breast -32.2% | MDA-MB-435 melanoma -6.87% | SW-620 colon -13.2% | MCF7 breast -43.5% | HCT-116 colon 0.878% | HCC-2998 colon -8.28% | KM12 colon -4.28%

O=C(/C=C/c1cccc(Br)c1)c1cccc(OCCCCOc2cccc(C(=O)/C=C/c3cccc(Br)c3)c2)c1
inactive: T-47D breast 104% | BT-549 breast 117% | MDA-MB-435 melanoma 105% | SW-620 colon 98.3% | MCF7 breast 89.5% | HCT-116 colon 87% | HCC-2998 colon 118% | KM12 colon 98.7%

O=C(CSc1nnc(-c2ccc(Cl)cc2)n1-c1ccccc1)Nc1cccc(F)c1
inactive: BT-549 breast 50.4% | MDA-MB-435 melanoma 49.6% | SW-620 colon 30.9% | MCF7 breast 39% | HCC-2998 colon 59.7% | KM12 colon 53.3%
active: T-47D breast 3.95% | HCT-116 colon -13.8%

CC(=O)Nc1ccccc1-c1nc2ccccc2s1
inactive: T-47D breast 99.3% | BT-549 breast 102% | MDA-MB-435 melanoma 98.8% | SW-620 colon 107% | MCF7 breast 97.6% | HCT-116 colon 95.3% | HCC-2998 colon 99.7% | KM12 colon 105%

C/C(=C(\c1ccc(O)cc1)c1ccc(OCCN2CCCCCC2)cc1)c1ccc(Cl)cc1
active: T-47D breast -71.9% | BT-549 breast -71.8% | MDA-MB-435 melanoma -73.9% | SW-620 colon -2.89% | MCF7 breast -81.1% | HCT-116 colon -31.7% | HCC-2998 colon -88.2% | KM12 colon -96.1%

CCN(CC)CCOc1ccc(C(=C(C)c2ccc(OC)cc2)c2ccc(OCCN(CC)CC)cc2)cc1
inactive: BT-549 breast 47.9% | KM12 colon 14.7%
active: T-47D breast -45.7% | MDA-MB-435 melanoma -71.5% | SW-620 colon -35.7% | MCF7 breast -64.5% | HCT-116 colon 0.525% | HCC-2998 colon 3.44%

O=C(O)c1ccc(-n2c(=O)n(-c3cccc(C(F)(F)F)c3)c(=O)c3cc(-c4ccc(F)cc4F)ccc32)cc1
inactive: SW-620 colon 15.5% | HCC-2998 colon 13.4%
active: T-47D breast -5.81% | BT-549 breast -3.47% | MDA-MB-435 melanoma 5.93% | MCF7 breast 1.46% | HCT-116 colon 4.2% | KM12 colon 4.47%

C#Cc1nc(/C=C/CCCCCCC(=O)NO)cs1
inactive: T-47D breast 51.6% | BT-549 breast 88.9% | MDA-MB-435 melanoma 55.3% | SW-620 colon 29.3% | MCF7 breast 48% | HCT-116 colon 20% | HCC-2998 colon 108% | KM12 colon 74.7%

— PubChem BioAssay (NCI)
